The target of this assay is APOBEC3G R313E/R320D (Homo sapiens, UniProt Q9HC16 Q9HC16:1-384, R313E,R320D). The experiment in a line: FP; 5 mM MgCl2, 37 C. The following applies: tags: Sf9, pAcG2T; label: internal fluorescein-dT; ssDNA; [15 (fluorescein-dT)]. As to the method:
Apo3G-DNA binding were monitored by changes in steady state fluorescence depolarization (rotational anisotropy). Reaction mixtures (70 μl), containing an F-labeled DNA ([…]) in buffer (50 mM HEPES, pH 7.3, 1 mM DTT and 5 mM MgCl₂) and varying concentration of 0 to 500 nM Apo3G, were incubated at 37° C. The sequence of the ssDNA is: tta gat gag tgt aa(FdT) gtg ata tat gtg tat. Rotational anisotropy was measured as described previously (Chelico et al., 2006). The fraction of DNA bound to protein was determined as described previously (Bertram et al., 2004).
Sequence of APOBEC3G R313E/R320D (Q9HC16 whole entry R313E/R320D, one chain of several): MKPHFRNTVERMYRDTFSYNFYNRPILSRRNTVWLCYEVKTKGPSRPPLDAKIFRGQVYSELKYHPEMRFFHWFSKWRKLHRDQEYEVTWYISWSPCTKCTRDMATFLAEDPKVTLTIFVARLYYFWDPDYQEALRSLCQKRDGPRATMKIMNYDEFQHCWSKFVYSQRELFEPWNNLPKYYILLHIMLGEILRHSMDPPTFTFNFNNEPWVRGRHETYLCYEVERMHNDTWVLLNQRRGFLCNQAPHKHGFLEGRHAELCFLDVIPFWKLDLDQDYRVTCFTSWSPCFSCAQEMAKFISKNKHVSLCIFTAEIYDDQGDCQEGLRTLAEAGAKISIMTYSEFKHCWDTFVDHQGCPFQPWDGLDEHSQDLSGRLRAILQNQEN
As to TTAGATGAGTGTAATGTGATATATGTGTAT, the binding signal was 77 % of wt.

The record behind these values is patent US20100081621, “Crystal structure of the catalytic domain of the viral restriction factor APOBEC3G” (published 2010).
